Measurements as given in PubChem BioAssay (NCATS).
Results filed as inconclusive are left out. Calls of active or inactive are those of the source. Unless noted, calls follow the shape of the dose curve; as a rule, active = well fitted curve in either direction with a large enough effect (not every such curve was filed as active); inconclusive = small, poorly fitted or top-dose-only effect, or another doubt; inactive = flat fitted curve, though single readings scatter.

How the values were obtained:
[1] = molecular target: Lysosomal acid glucosylceramidase (Homo sapiens) (UniProt P04062); assay: Glucocerebrosidase-p2 (AID 348; in the data active = potency below about 10 µM; also: potency is read from the fitted curve at half-maximal effect); conditions: purified GBA, blue fluorogenic substrate, 40 min
Lysosomal acid glucosylceramidase (Homo sapiens), sequence (P04062 whole entry, looked up): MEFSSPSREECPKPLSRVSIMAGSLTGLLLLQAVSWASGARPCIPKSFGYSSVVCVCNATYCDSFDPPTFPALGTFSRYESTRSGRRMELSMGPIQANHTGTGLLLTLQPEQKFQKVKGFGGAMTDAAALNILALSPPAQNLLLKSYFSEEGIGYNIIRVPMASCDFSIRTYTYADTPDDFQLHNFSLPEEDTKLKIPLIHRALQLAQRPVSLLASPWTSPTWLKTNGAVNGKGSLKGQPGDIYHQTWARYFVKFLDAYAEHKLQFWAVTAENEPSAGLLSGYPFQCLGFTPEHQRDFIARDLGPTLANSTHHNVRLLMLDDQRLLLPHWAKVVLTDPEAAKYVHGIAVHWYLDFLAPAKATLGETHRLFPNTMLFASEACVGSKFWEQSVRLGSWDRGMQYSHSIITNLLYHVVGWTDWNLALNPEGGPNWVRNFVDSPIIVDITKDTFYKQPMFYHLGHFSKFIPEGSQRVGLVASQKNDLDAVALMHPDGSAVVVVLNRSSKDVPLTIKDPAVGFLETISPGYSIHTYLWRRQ
Outline: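 Compounds titrated from 0.6 nM upwards against 0.2 nM enzyme in pH 5.9 citric acid/KH2PO4, taurocholate, tween-20; blue fluorogenic substrate 80 uM, 40 min room temperature, stopped and read Ex 365/Em 440 for AC50.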

[2] = AP1 Signaling Pathway (AID 357); conditions: ME-180 AP-1-bla reporter, EGF-induced, beta-lactamase ratio, 5 h; at 7.69 µM (top of the series) unless noted;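 also: ME-180 reporter cells stimulated with EGF at its EC50 level; % is scaled to controls: 0 for no effect and ±100 for the full control effect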
Outline: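 First, ME-180 AP-1-bla cells were cultured overnight at 37 °C in low-serum Opti-MEM. Next, titrated compounds with EC50 EGF were incubated 5 hours. Finally, CCF4 was added for 2.5 hours and the 460/530 nm ratio recorded.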

[3] = molecular target: Cytochrome P450 1A2 (Homo sapiens) (UniProt P05177); assay: p450-cyp1a2 (AID 410; calls by dose curve; also: potency is read from the fitted curve at half-maximal effect;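 as to activity change, negative = inhibition: -100% = full effect of reference inhibitor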); conditions: recombinant CYP1A2, luciferin-ME demethylation, luminescence; series mostly up to 57 µM
Cytochrome P450 1A2 (Homo sapiens), sequence (P05177 whole entry, looked up): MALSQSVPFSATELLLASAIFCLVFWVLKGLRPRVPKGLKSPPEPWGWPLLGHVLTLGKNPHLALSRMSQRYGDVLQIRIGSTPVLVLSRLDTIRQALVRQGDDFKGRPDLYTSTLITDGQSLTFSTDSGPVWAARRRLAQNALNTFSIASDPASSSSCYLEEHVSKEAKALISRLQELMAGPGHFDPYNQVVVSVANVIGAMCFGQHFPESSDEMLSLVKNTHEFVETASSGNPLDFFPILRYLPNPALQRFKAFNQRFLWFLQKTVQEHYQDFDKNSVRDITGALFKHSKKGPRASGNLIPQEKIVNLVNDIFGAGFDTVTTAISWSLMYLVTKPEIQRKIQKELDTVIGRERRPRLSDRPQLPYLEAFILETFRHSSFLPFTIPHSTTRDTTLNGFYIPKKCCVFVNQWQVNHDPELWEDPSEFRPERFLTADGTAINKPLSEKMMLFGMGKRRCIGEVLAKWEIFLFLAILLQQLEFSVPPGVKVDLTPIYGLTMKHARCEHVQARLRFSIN
Outline: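 Luminescent readout of luciferin formed from Luciferin-ME by human CYP1A2; data normalized against complete inhibition by 57 uM furafylline. Enzyme 20nM, substrate 100uM at Km, 100mM KPO4 buffer, 60 min reaction at room temperature.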

[4] = NFAT Signaling Pathway (AID 444); conditions: Jurkat NFAT-bla M1, carbachol, beta-lactamase ratio, 5 h; at 7.69 µM (top of the series) unless noted;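 also: carbachol stimulus at about its EC50 of 1 µM final; % is scaled to controls: 0 for no effect and ±100 for the full control effect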
Outline: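 Read-out: CCF4 FRET ratio (460 nm/530 nm) after 1 h RT dye loading, used for %activity and AC50 from titration series. Cells: Jurkat NFAT-β-lactamase/M1 line, treated with compound plus 1 uM carbachol for 5 h, 37 °C.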

[5] = Stat Signaling Pathway (AID 446); conditions: ME-180 SIE beta-lactamase reporter, IL-6 stimulated, 5 h; at 7.69 µM (top of the series) unless noted;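 also: ME-180 cervical cancer cells given 40 pM IL-6 alongside compound; SIE-controlled beta-lactamase reporter measured as 460/530 nm FRET emission ratio; % is scaled to controls: 0 for no effect and ±100 for the full control effect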
Outline: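 ME-180 SIE-bla cells; overnight plating; cpd + IL-6 40 pM, 5 h, 37 C; LiveBLAzer 2.5 h RT; 460/530 nm emission ratio. Normalized to 300 pM IL-6 and 125 nM JAK inhibitor controls.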

[6] = molecular target: Glucocorticoid receptor (Homo sapiens) (UniProt P04150); assay: GR-EFC Redistribution (AID 451; calls by dose curve; also: potency is read from the fitted curve at half-maximal effect); conditions: CHO-K1 GR-EFC translocation, beta-gal luminescence, 2 h
Glucocorticoid receptor (Homo sapiens), sequence (P04150 whole entry, looked up, the tested form may be a part): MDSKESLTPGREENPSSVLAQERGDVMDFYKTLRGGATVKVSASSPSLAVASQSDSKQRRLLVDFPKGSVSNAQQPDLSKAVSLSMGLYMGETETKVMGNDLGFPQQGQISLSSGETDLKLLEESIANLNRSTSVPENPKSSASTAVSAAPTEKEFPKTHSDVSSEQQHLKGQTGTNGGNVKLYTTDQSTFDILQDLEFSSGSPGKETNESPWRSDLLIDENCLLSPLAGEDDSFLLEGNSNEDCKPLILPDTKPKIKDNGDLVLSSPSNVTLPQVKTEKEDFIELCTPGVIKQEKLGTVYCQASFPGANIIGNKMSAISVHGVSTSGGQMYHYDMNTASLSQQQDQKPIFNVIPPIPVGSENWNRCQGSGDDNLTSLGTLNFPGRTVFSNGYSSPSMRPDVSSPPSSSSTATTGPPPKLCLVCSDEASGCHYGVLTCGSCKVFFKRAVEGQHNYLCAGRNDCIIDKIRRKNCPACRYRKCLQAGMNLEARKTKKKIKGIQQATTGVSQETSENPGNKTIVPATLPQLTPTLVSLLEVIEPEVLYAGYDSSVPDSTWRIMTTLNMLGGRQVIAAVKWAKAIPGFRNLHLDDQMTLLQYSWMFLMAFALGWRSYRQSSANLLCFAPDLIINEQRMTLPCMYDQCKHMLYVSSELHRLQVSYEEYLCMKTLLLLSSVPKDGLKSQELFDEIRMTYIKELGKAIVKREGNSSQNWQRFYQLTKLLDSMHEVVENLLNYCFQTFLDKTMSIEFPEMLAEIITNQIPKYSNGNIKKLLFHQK
Outline: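 Translocation of GR-ED fusion to nuclear EA restores b-gal, read by luminescence after 1 h room-temperature detection. Engineered CHO-K1 biosensor cells, 1,000/well, exposed 2 h at 37 C to titrations up to 46 uM final.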

[7] = molecular target: Mitogen-activated protein kinase 10 (Mus musculus) (UniProt Q61831); assay: JNK3 AlphaScreen Assay (AID 530); conditions: JNK3 lysate, c-Jun phosphorylation; series mostly up to 57.1 µM;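 also: kinase came from lysate of stimulated human HepG2 cells; signal reports phosphorylation of biotinylated GST-cJun 1-79 at Ser73 with 10 µM ATP; % is scaled to controls: 0 for no effect and ±100 for the full control effect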
Outline: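 Compound titrations were preincubated 15 minutes at room temperature with substrate, antibody and pre-activated JNK3-containing HepG2 lysate. Reactions were started with 10 uM ATP and stopped with EDTA-containing bead buffer for AlphaScreen detection.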

[8] = molecular target: 3',5'-cyclic-AMP phosphodiesterase 4B (Homo sapiens) (UniProt Q07343); assay: qHTS Assay for Inhibitors of PDE-IV (AID 607; active = well fitted activation curve with a large enough effect in the main read-out, with a control signal flat, not every such curve was filed as active; also: % of control where 0% means no effect); conditions: HEK293 ACTOne CNG channel cells, membrane potential fluorescence; series mostly up to 22.9 µM
3',5'-cyclic-AMP phosphodiesterase 4B (Homo sapiens), sequence (Q07343 whole entry, looked up): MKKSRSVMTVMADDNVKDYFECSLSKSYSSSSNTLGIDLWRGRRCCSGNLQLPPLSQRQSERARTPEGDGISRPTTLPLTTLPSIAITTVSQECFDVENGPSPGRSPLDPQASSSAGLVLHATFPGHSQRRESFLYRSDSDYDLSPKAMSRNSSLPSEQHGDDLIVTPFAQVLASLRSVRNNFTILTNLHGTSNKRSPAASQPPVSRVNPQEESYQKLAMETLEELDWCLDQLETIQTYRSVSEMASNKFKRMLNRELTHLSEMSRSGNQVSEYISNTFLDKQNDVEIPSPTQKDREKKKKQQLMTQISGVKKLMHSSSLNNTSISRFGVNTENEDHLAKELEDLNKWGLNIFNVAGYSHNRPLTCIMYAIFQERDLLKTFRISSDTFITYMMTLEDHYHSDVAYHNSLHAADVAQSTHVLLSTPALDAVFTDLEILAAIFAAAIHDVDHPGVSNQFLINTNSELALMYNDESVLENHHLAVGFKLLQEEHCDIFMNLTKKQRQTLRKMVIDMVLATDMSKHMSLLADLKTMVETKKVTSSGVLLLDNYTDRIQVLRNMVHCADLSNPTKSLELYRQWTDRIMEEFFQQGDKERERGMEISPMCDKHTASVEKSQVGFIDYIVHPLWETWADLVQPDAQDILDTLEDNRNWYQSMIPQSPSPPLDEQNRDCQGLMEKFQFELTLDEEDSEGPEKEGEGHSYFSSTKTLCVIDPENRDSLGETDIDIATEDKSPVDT
Outline: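 ACTOne HEK293 cells carry a modified cAMP-gated CNG channel and express endogenous PDE4; plated 1000 cells/well, compounds up to 22.9 uM final. Membrane-potential dye fluorescence (ex 535/em 590) was read; parental cells received 10 uM forskolin + 100 uM RO 20-1724.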

[9] = molecular target: Cytochrome P450 3A4 (Homo sapiens) (UniProt P08684); assay: qHTS Assay for Activators of Cytochrome P450 3A4 (AID 885; active = well fitted curve in the direction sought with a large enough effect; an effect the other way counts as inactive or inconclusive; also: nearly all actives have a fitted effect of over 65% in size); conditions: recombinant CYP3A4, Luciferin-PPXE luminescence, 60 min; series mostly up to 57.1 µM
Cytochrome P450 3A4 (Homo sapiens), sequence (P08684 whole entry, looked up): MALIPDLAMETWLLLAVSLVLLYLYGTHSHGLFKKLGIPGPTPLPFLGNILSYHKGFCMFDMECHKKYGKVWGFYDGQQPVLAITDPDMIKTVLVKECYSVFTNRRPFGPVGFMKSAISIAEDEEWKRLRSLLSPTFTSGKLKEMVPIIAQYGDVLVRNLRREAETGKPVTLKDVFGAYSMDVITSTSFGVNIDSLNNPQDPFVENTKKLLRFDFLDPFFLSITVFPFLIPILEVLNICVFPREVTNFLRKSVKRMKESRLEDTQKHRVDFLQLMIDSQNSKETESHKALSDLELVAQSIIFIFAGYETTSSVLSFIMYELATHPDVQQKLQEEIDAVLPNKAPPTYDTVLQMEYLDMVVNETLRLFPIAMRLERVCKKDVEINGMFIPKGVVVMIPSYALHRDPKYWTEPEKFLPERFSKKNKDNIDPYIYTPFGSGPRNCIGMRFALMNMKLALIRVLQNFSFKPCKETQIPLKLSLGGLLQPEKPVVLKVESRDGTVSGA
Outline: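 20nM CYP3A4 + 25uM Luciferin-PPXE (=KM), 200mM KPO4; cpd 10 min RT; NADPH regen, 60 min RT; stop w/ detection buffer, 20 min; luminescence. Normalized to 57 uM ketoconazole.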

[10] = qHTS Assay for Lipid Storage Modulators (AID 1519; calls by dose curve); conditions: Drosophila S3 cells, BODIPY lipid droplet/cell ratio, laser cytometry, cells loaded with oleic acid; for activity change, negative = inhibition: at 57.5 µM (top of the series)
Outline: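 Cells seeded at 5,000 per well were treated with compounds over a concentration series and loaded with oleic acid (400 uM, as added). Lipid droplet fluorescence (488 nm excitation, 500-530 nm channel) was read by laser-scanning cytometry and normalized to 20 uM Triacsin C.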

[11] = Primary qHTS for small molecule stabilizers of the endoplasmic reticulum resident proteome: Secreted ER Calcium Modulated Protein (SERCaMP) assay (AID 1508630; active = well fitted curve in the direction sought with a large enough effect; an effect the other way counts as inactive or inconclusive; also: % is scaled to controls: 0 for no effect and ±100 for the full control effect); conditions: SH-SY5Y GLuc-SERCaMP (Gaussia luciferase released on ER calcium loss) secretion, thapsigargin, luminescence; series mostly up to 38.4 µM
Outline: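 GLuc-SERCaMP-expressing SH-SY5Y cells, pretreated 16 h with compound, are challenged with thapsigargin to empty ER calcium stores; after 4 h, coelenterazine is added directly to the medium and luminescence is imaged.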

[12] = molecular target: Cytochrome P450 2D6 (Homo sapiens) (UniProt P10635); assay: qHTS Assay for Inhibitors and Substrates of Cytochrome P450 2D6 (AID 891; active = well fitted curve in the direction sought with a large enough effect; an effect the other way counts as inactive or inconclusive; also: potency is read from the fitted curve at half-maximal effect; nearly all actives have a fitted effect of over 60% in size); conditions: recombinant CYP2D6, luciferin-ME EGE luminescence; series mostly up to 57.1 µM
Cytochrome P450 2D6 (Homo sapiens), sequence (P10635 whole entry, looked up): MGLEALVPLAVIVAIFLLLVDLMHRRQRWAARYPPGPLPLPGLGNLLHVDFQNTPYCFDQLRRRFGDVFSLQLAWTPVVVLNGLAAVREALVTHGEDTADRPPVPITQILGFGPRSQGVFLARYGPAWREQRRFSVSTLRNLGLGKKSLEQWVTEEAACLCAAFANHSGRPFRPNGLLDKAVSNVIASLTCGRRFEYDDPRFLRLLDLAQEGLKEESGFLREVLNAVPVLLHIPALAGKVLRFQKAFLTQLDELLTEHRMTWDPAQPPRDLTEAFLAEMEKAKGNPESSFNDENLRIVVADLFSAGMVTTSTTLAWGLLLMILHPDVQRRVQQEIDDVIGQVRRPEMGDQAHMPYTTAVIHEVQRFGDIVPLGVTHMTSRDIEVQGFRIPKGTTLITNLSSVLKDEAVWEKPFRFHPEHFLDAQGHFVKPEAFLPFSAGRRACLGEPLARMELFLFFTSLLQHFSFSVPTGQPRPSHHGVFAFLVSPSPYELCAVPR
Outline: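 Human CYP2D6 (5 nM) with 30 uM Luciferin-ME EGE (at Km) in 100 mM KPO4, compound preincubated 10 min, then NADPH regeneration system for 60 min at room temperature. Luciferin read by luminescence; normalized to 1.43 uM quinidine.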

[13] = qHTS Assay for Identification of Small Molecule Agonists for Hypoxia Response Element Signaling Pathway (AID 914; active = well fitted activation curve with a large enough effect in the signal ratio, with a control signal flat, not every such curve was filed as active; the % refers to the signal ratio; also: % of control where 0% means no effect); conditions: ME-180 (cervical carcinoma) HRE-bla reporter, beta-lactamase ratio, CoCl2, 17 h; activation: stronger effect = higher value
Outline: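 HRE-bla ME-180 assay for agonist-like enhancement of an EC50 CoCl2 stimulus: 17 h at 37 degrees Celsius, CCF4 for 2.5 h, ratiometric 460/530 nm signal converted to %Activity and fitted to AC50.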

[14] = measured here: cell count channel max response
[15] = measured here: lipid channel max response

Row | SMILES | Potency [1] | activity change, negative = inhibition [2] | Potency [3] | activity change, negative = inhibition [4] | activity, negative = inhibition [5] | Potency [6] | outcome [7] | Potency [8] | Potency [9] | activity change, negative = inhibition [10] | max response [10, 14] | max response [10, 15] | Potency [11] | Potency [12] | activation [13]
1 | N#Cc1cccc(NC(=O)N2CC[C@@]3(CCCNC3)C2)c1 | > 11.4 µM (inactive) | 9.42% (inactive) | inactive | 9.18% (inactive) | -4.17% (inactive) | > 46 µM (inactive) | inactive | inactive | inactive | 1.94% (inactive) | -6.65% | -1.99% | inactive | – | –
2 | COc1ccc(C(=O)N2CCC[C@@]3(CCN(Cc4ccc(C#N)cc4)C3)C2)cc1 | > 11.4 µM (inactive) | -1.6% (inactive) | inactive | -4.67% (inactive) | 3.73% (inactive) | > 46 µM (inactive) | inactive | inactive | inactive | 3.64% (inactive) | 10.2% | 17.8% | inactive | – | –
3 | CN1CCCC2(CCN(C(=O)c3cnccn3)CC2)C1 | > 11.4 µM (inactive) | -9.74% (inactive) | inactive | -25% (inactive) | 3.76% (inactive) | > 46 µM (inactive) | inactive | inactive | inactive | -0.798% (inactive) | 2.95% | 3.48% | inactive | – | –
4 | O=C(c1csnn1)N1CCC[C@@]2(CCN(Cc3nccs3)C2)C1 | > 11.4 µM (inactive) | 2.1% (inactive) | inactive | 2.26% (inactive) | -2.25% (inactive) | > 46 µM (inactive) | inactive | inactive | inactive | 6.67% (inactive) | 15.7% | 25.3% | inactive | 5.01 µM (active) | -0.307% (inactive)
5 | COc1ccc(NC(=O)N2CCCC3(CCN(S(C)(=O)=O)CC3)C2)cc1 | > 11.4 µM (inactive) | -11.2% (inactive) | inactive | 21.9% (inactive) | 17.2% (inactive) | > 46 µM (inactive) | inactive | inactive | inactive | 3.48% (inactive) | -9.3% | -4.34% | inactive | – | –
6 | CC(C)CN1CC[C@@]2(CCCN(C(=O)c3csnn3)C2)C1 | > 11.4 µM (inactive) | -0.149% (inactive) | inactive | -1.84% (inactive) | 5.64% (inactive) | > 46 µM (inactive) | inactive | inactive | inactive | 1.65% (inactive) | -1.75% | 2.01% | inactive | 0.501 µM (active) | –
7 | O=C(c1ccco1)N1CCC2(CCCN(C(c3ccccc3)c3ccccc3)C2)CC1 | > 11.4 µM (inactive) | 26.1% (inactive) | 15.8 µM (active) | -80.8% (active) | 19.8% (inactive) | > 46 µM (inactive) | inactive | inactive | inactive | 2.05% (inactive) | 10.3% | 13.5% | inactive | – | –
8 | O=C(c1ccncc1)N1CCC[C@@]2(CCN(c3ncccn3)C2)C1 | > 11.4 µM (inactive) | 2.24% (inactive) | inactive | 20.3% (inactive) | 1.34% (inactive) | > 46 µM (inactive) | inactive | inactive | inactive | 3.78% (inactive) | 21.2% | 24.4% | inactive | – | –
9 | COc1ccc(-n2c(=O)cnc3cnc(Oc4ccccc4)nc32)cc1 | > 11.4 µM (inactive) | -8.13% (inactive) | 15.8 µM (active) | 2.58% (inactive) | -13.1% (inactive) | > 46 µM (inactive) | inactive | inactive | inactive | 1.98% (inactive) | 3.82% | 6.57% | inactive | – | –
10 | CC(C)CN1CC[C@@]2(CCCN(S(=O)(=O)c3ccccc3)C2)C1 | > 11.4 µM (inactive) | 1.83% (inactive) | 25.1 µM (active) | -7.95% (inactive) | -0.418% (inactive) | > 46 µM (inactive) | inactive | inactive | inactive | 4.19% (inactive) | 1.96% | 9.28% | inactive | 0.501 µM (active) | –
11 | O=C(c1ccco1)N1CCC[C@@]2(CCN(Cc3ccccc3)C2)C1 | > 11.4 µM (inactive) | -5.26% (inactive) | inactive | -3.82% (inactive) | -7.43% (inactive) | > 46 µM (inactive) | inactive | inactive | inactive | 2.21% (inactive) | -0.541% | 7.17% | inactive | 2 µM (active) | –
12 | Cn1cccc1C(=O)N1CCC[C@@]2(CCN(Cc3ccc(C#N)cc3)C2)C1 | > 11.4 µM (inactive) | -2.05% (inactive) | inactive | -13.8% (inactive) | -3.28% (inactive) | > 46 µM (inactive) | inactive | inactive | inactive | 4.84% (inactive) | 7.42% | 16.5% | inactive | – | –
13 | COc1ccccc1CN1CC[C@@]2(CCCN(C(=O)c3cccn3C)C2)C1 | > 11.4 µM (inactive) | -17% (inactive) | inactive | -9.11% (inactive) | -10.5% (inactive) | > 46 µM (inactive) | inactive | inactive | inactive | 3.67% (inactive) | 9.96% | 13.2% | inactive | 0.316 µM (active) | –
